Measured values: PubChem BioAssay (NCI)
The panel holds about 79,000 compounds, 15% with a hit somewhere; the sample as a whole holds those more often. A number with no mark means an inactive call. Calls of active or inactive are those of the source. No stated cut-off is given here; in the data, active means growth inhibition above about 70%; inactive means the rest.

Experiment: NCI Yeast Anticancer Drug Screen. Data for the wt2 strain (AID 169);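 further: 0% = growth of vehicle-treated yeast cultures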
Settings: S. cerevisiae wt2 strain growth inhibition, hits give high values
Procedure: Growth inhibition of yeast strains with defined genetic alterations is measured as a screen for potential anti-cancer activity. Selected strains with alterations in DNA damage repair or cell cycle control were exposed to compounds and growth inhibition was measured relative to vehicle treated controls. The strain used in this assay is wt2

CC1=NN(C(=O)CC(=O)NC(=O)/C=C\c2ccccc2)C(=O)C1N=Nc1ccc([N+](=O)[O-])cc1 (stereo not given)
growth inhibition (at 1.2 µM): 0%
growth inhibition (at 3.7 µM): 7%
growth inhibition (at 11.0 µM): 39%
growth inhibition (at 33.0 µM): 64%
growth inhibition (at 100.0 µM): 61%

CCN(CC)CC(=O)c1ccc2cc(Cl)c3ccccc3c2c1
growth inhibition (at 1.2 µM): 7%
growth inhibition (at 3.7 µM): 24%
growth inhibition (at 11.0 µM): 99% (active)
growth inhibition (at 33.0 µM): 98% (active)
growth inhibition (at 100.0 µM): 98% (active)

CCOC(=O)/C(=C\c1cccc(C)c1)C(C)=O
growth inhibition (at 1.2 µM): 20%
growth inhibition (at 3.7 µM): 23%
growth inhibition (at 11.0 µM): 69%
growth inhibition (at 33.0 µM): 92% (active)
growth inhibition (at 100.0 µM): 99% (active)

OC1(c2ccccc2)C2CC=CC2C1(c1ccccc1)c1ccccc1 (stereo not given)
growth inhibition (at 1.2 µM): -8%
growth inhibition (at 3.7 µM): -11%
growth inhibition (at 11.0 µM): -8%
growth inhibition (at 33.0 µM): 7%
growth inhibition (at 100.0 µM): 54%

CC1CN(/N=C\c2ccc([N+](=O)[O-])o2)C(=O)O1 (stereo not given)
growth inhibition (at 1.2 µM): -3%
growth inhibition (at 3.7 µM): 6%
growth inhibition (at 11.0 µM): -3%
growth inhibition (at 33.0 µM): -1%
growth inhibition (at 100.0 µM): 18%

COc1cc(C2C3=C(COC3=O)Oc3cc4c(cc32)OCO4)cc(OC)c1O (stereo not given)
growth inhibition (at 1.2 µM): 2%
growth inhibition (at 3.7 µM): 1%
growth inhibition (at 11.0 µM): 5%
growth inhibition (at 33.0 µM): 6%
growth inhibition (at 100.0 µM): 8%

CC(C)C(=O)CC(Sc1ccc(N)cc1)c1ccccc1 (stereo not given)
growth inhibition (at 1.2 µM): -2%
growth inhibition (at 3.7 µM): -2%
growth inhibition (at 11.0 µM): 10%
growth inhibition (at 33.0 µM): 47%
growth inhibition (at 100.0 µM): 57%

N#[N+]c1c([O-])c2ccccc2c2ccccc12
growth inhibition (at 1.2 µM): 2%
growth inhibition (at 3.7 µM): 5%
growth inhibition (at 11.0 µM): 12%
growth inhibition (at 33.0 µM): 60%
growth inhibition (at 100.0 µM): 98% (active)
